Screen size: about 5,500 compounds; about 2,000 (36%) were called active. About 18% were inconclusive and are not listed. Rule as the data show it: active = normalized growth mostly below about 0.91 (no sharp cut-off); inconclusive = no clear call, values can overlap the other calls; inactive = mostly above about 0.92. The list shows a part of the results.
Experiment: chemical genetic growth profiling, strain panel (AID 1159580);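 also: tested at 20 µM; growth read once vehicle control cultures reached saturation at 30 °C; 1 = growth at the plate median or of vehicle wells; lower values mean less growth of the strain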
Settings: growth OD

Measured: normalized growth

CO[C@H]1C[C@H](O[C@H]2[C@H](C)[C@@H](OC3O[C@H](C)C[C@H](N(C)C)[C@H]3O)[C@@H](C)C[C@]3(CO3)C(=O)[C@H](C)[C@@H](O)[C@@H](C)[C@@H](C)OC(=O)[C@@H]2C)O[C@@H](C)[C@@H]1O (some centres not stated)
inactive: S. cerevisiae deletion strains, locus YJR075W, strain HOC1, hits give low values 1.01 | S. cerevisiae deletion strains, locus YKL009W, strain mrt4, hits give low values 1 | S. cerevisiae deletion strains, locus YKL068W, hits give low values 1 | S. cerevisiae deletion strains, locus YKL085W, strain MDH1 (second series), hits give low values 0.992 | S. cerevisiae deletion strains, locus YKL085W, strain MDH1, hits give low values 0.992 | S. cerevisiae deletion strains, locus YKL160W, strain elf1, hits give low values 1.06 | S. cerevisiae deletion strains, locus YKL190W, strain CNB1, hits give low values 1 | S. cerevisiae deletion strains, locus YKR001C, strain vps1, hits give low values 1.02 | S. cerevisiae deletion strains, locus YKR026C, strain gcn3, hits give low values 1 | S. cerevisiae deletion strains, locus YKR091W, strain srl3, hits give low values 1 | S. cerevisiae deletion strains, locus YLL001W, strain dnm1, hits give low values 1.06 | S. cerevisiae deletion strains, locus YLL026W, hits give low values 1 | S. cerevisiae deletion strains, locus YLL041C, strain sdh2, hits give low values 1 | S. cerevisiae deletion strains, locus YLR027C, strain aat2, hits give low values 1.01 | S. cerevisiae deletion strains, locus YLR039C, strain RIC1, hits give low values 1.03 | S. cerevisiae deletion strains, locus YLR058C, strain SHM2, hits give low values 1.01 | S. cerevisiae deletion strains, locus YLR102C, strain apc9, hits give low values 0.984 | S. cerevisiae deletion strains, locus YLR113W, strain HOG1, hits give low values 0.995 | S. cerevisiae deletion strains, locus YLR221C, strain rsa3, hits give low values 1.03 | S. cerevisiae deletion strains, locus YLR258W, strain gsy2, hits give low values 1.03 | S. cerevisiae deletion strains, locus YLR262C, strain YPT6 (second series), hits give low values 1.02 | S. cerevisiae deletion strains, locus YLR262C, strain YPT6, hits give low values 0.956 | S. cerevisiae deletion strains, locus YLR268W, strain sec22, hits give low values 1.05 | S. cerevisiae deletion strains, locus YLR320W, strain mms22, hits give low values 1.07 | S. cerevisiae deletion strains, locus YLR330W, strain CHS5, hits give low values 1.01 | S. cerevisiae deletion strains, locus YLR342W, strain FKS1 (second series), hits give low values 1.01 | S. cerevisiae deletion strains, locus YLR342W, strain FKS1, hits give low values 1.01 | S. cerevisiae deletion strains, locus YLR357W, strain rsc2, hits give low values 1.05 | S. cerevisiae deletion strains, locus YLR370C, strain arc18, hits give low values 0.991 | S. cerevisiae deletion strains, locus YLR371W, strain rom2, hits give low values 0.985 | S. cerevisiae deletion strains, locus YLR384C, strain iki3, hits give low values 1 | S. cerevisiae deletion strains, locus YLR418C, strain cdc73, hits give low values 1.03 | S. cerevisiae deletion strains, locus YML016C, strain PPZ1, hits give low values 1 | S. cerevisiae deletion strains, locus YML032C, strain rad52, hits give low values 1.01 | S. cerevisiae deletion strains, locus YML120C, strain ndi1, hits give low values 1.02 | S. cerevisiae deletion strains, locus YML124C, strain tub3, hits give low values 1 | S. cerevisiae deletion strains, locus YMR058W, strain fet3, hits give low values 1.01 | S. cerevisiae deletion strains, locus YMR078C, strain ctf18, hits give low values 0.996 | S. cerevisiae deletion strains, locus YMR125W, strain sto1, hits give low values 1.07 | S. cerevisiae deletion strains, locus YMR129W, hits give low values 0.997 | S. cerevisiae deletion strains, locus YMR205C, strain PFK2, hits give low values 1.05 | S. cerevisiae deletion strains, locus YMR223W, strain ubp8, hits give low values 1 | S. cerevisiae deletion strains, locus YMR231W, strain pep5, hits give low values 1 | S. cerevisiae deletion strains, locus YMR263W, strain SAP30, hits give low values 1.02 | S. cerevisiae deletion strains, locus YMR307W, strain GAS1, hits give low values 0.983 | S. cerevisiae deletion strains, locus YNL067W, strain RPL9B, hits give low values 1.02 | S. cerevisiae deletion strains, locus YNL071W, strain lat1, hits give low values 1.01 | S. cerevisiae deletion strains, locus YNL128W, strain TEP1, hits give low values 1.01 | S. cerevisiae deletion strains, locus YNL153C, strain GIM3, hits give low values 1.01 | S. cerevisiae deletion strains, locus YNL183C, strain NPR1, hits give low values 0.962 | S. cerevisiae deletion strains, locus YNL209W, strain ssb2, hits give low values 1.01 | S. cerevisiae deletion strains, locus YNL233W, strain BNI4, hits give low values 1.02 | S. cerevisiae deletion strains, locus YNL248C, strain rpa49, hits give low values 1.09 | S. cerevisiae deletion strains, locus YNL250W, strain rad50, hits give low values 1.01 | S. cerevisiae deletion strains, locus YNL271C, strain bni1, hits give low values 1.01 | S. cerevisiae deletion strains, locus YNL298W, strain CLA4, hits give low values 1.01 | S. cerevisiae deletion strains, locus YNL307C, strain MCK1, hits give low values 0.982 | S. cerevisiae deletion strains, locus YNL322C, strain KRE1 (second series), hits give low values 1.02 | S. cerevisiae deletion strains, locus YNL322C, strain KRE1, hits give low values 1.01 | S. cerevisiae deletion strains, locus YNR049C, strain mso1, hits give low values 0.997 | S. cerevisiae deletion strains, locus YNR052C, strain pop2, hits give low values 0.99 | S. cerevisiae deletion strains, locus YOL006C, strain TOP1, hits give low values 1.03 | S. cerevisiae deletion strains, locus YOL012C, strain htz1 1.14 | S. cerevisiae deletion strains, locus YOL147C, strain pex11, hits give low values 0.996 | S. cerevisiae deletion strains, locus YOR001W, strain rrp6, hits give low values 0.974 | S. cerevisiae deletion strains, locus YOR061W, strain CKA2, hits give low values 1 | S. cerevisiae deletion strains, locus YOR069W, strain VPS5, hits give low values 1.01 | S. cerevisiae deletion strains, locus YOR070C, strain gyp1, hits give low values 0.999 | S. cerevisiae deletion strains, locus YOR080W, strain dia2, hits give low values 0.988 | S. cerevisiae deletion strains, locus YOR083W, strain WHI5, hits give low values 1.07 | S. cerevisiae deletion strains, locus YOR106W, strain vam3, hits give low values 1.08 | S. cerevisiae deletion strains, locus YOR136W, strain idh2, hits give low values 1.01 | S. cerevisiae deletion strains, locus YOR144C, strain elg1, hits give low values 1 | S. cerevisiae deletion strains, locus YOR184W, strain ser1, hits give low values 1.01 | S. cerevisiae deletion strains, locus YOR231W, strain MKK1, hits give low values 1 | S. cerevisiae deletion strains, locus YOR265W, strain rbl2, hits give low values 1 | S. cerevisiae deletion strains, locus YOR270C, strain vph1, hits give low values 1.03 | S. cerevisiae deletion strains, locus YOR290C, strain snf2, hits give low values 1.03 | S. cerevisiae deletion strains, locus YOR316C, strain cot1, hits give low values 0.985 | S. cerevisiae deletion strains, locus YPL051W, strain arl3, hits give low values 1.04 | S. cerevisiae deletion strains, locus YPL055C, strain LGE1, hits give low values 1.05 | S. cerevisiae deletion strains, locus YPL078C, strain atp4, hits give low values 1.06 | S. cerevisiae deletion strains, locus YPL106C, strain sse1, hits give low values 1.03 | S. cerevisiae deletion strains, locus YPL240C, strain hsp82, hits give low values 1 | S. cerevisiae deletion strains, locus YPL241C, strain CIN2, hits give low values 1 | S. cerevisiae deletion strains, locus YPL256C, strain CLN2, hits give low values 0.982 | S. cerevisiae deletion strains, locus YPR119W, strain clb2, hits give low values 0.99 | S. cerevisiae deletion strains, locus YPR141C, strain kar3, hits give low values 1.01 | S. cerevisiae deletion strains, locus YPR163C, strain tif3, hits give low values 0.989 | S. cerevisiae deletion strains, locus YPR167C, strain met16, hits give low values 1 | S. cerevisiae deletion strains, strain wtn01, hits give low values 1.03 | S. cerevisiae strains, strain wild type, hits give low values 1
